RXFP1 antagonist = blocks the human relaxin receptor RXFP1; Q9HBX9; HEK293-RXFP1, relaxin-stimulated cAMP HTRF, 30 min; stronger effect = lower value; activity change, negative = inhibition, % at 57.5 µM; actives 0.59% (n = 350,000); AID 1259400;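 active = activity change of -60% or lower, but not beyond a set lower limit; inconclusive = change between -60% and -40%, or beyond the set limit; inactive = change above -40%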; note: % is set by controls: 0 for no effect and ±100 for the full control effect
Target sequence (Q9HBX9 whole entry, looked up): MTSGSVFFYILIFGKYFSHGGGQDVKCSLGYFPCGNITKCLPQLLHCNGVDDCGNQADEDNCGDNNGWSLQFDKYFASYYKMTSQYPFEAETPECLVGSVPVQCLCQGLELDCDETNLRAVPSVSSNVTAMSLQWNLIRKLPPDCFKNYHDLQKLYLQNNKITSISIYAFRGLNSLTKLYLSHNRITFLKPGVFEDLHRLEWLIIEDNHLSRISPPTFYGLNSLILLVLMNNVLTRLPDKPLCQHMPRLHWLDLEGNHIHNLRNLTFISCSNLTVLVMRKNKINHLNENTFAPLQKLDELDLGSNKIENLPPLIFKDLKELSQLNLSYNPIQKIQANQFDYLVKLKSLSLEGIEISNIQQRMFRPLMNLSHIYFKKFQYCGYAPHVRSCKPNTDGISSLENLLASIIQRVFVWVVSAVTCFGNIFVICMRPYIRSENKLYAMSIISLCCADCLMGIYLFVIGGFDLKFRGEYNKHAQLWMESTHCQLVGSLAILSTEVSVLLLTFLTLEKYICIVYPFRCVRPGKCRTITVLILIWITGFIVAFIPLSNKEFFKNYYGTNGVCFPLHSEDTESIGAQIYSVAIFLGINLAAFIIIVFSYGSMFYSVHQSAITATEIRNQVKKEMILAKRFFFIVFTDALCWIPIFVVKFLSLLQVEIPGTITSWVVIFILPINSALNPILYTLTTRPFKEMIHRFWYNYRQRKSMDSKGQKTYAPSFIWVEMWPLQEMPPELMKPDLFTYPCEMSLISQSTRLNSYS
gsp agonist = agonists of gsp mutant (McCune-Albright syndrome). actives 0.13% (n = 340,000). AID 624287. Potency, µM (highest dose often 76.9 µM), without a hit: at the top dose activation (cAMP increase), most hits filed as activators. gsp mutant cells, cAMP HTRF, 30 min; active = well fitted activation curve with a large enough effect; inconclusive = small, poorly fitted or top-dose-only effect, or another doubt; inactive = no such curve, though single readings can be large or run the other way; cell line not stated here;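 note: phosphodiesterase inhibitor Ro 20-1724 added with compounds to block cAMP breakdown; potency is the fitted concentration of half-maximal effect; nearly all actives have a fitted effect of over 60% in size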
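Cells in DMEM/10% FBS with G418 were pretreated with compounds in DMSO plus […] (300 uM stock) for 30 min at 37C. cAMP was measured by HTRF (cAMP-d2 plus anti-cAMP antibody-K) after 30 min at room temperature.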
RXFP1 agonist = agonists of human relaxin receptor RXFP1 | Potency, µM (highest dose often 57.5 µM), without a hit: at the highest dose activation, hits mostly activators | Q9HBX9 | actives 0.3% (n = 370,000) | HEK293T-RXFP1 cAMP TR-FRET, 30 min; response scale: percent of porcine relaxin response, buffer zero; active = well fitted activation curve with a large enough effect; inconclusive = small, poorly fitted or top-dose-only effect; note: potency is the fitted concentration of half-maximal effect; % is set by controls: 0 for no effect and ±100 for the full control effect; nearly all actives have a fitted effect of over 60% in size
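HEK293 cells stably expressing RXFP1, treated 30 min at 37C with compounds plus PDE4 inhibitor Ro 20174; cAMP measured by HTRF TR-FRET. Normalized to buffer and 29 nM porcine relaxin; EC50 by Hill fit.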
gsp antagonist = antagonizes gsp, the McCune-Albright syndrome mutation | gsp-mutant cells, cAMP HTRF, 30 min | Potency, µM (doses to about 76.9 µM), inactives show at the highest dose activity change, negative = inhibition, most hits filed as inhibitors | actives 0.4% (n = 340,000) | AID 624288; calls by dose curve; cell line not stated here;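 note: intracellular cAMP measured with PDE inhibitor Ro 20-1724 present during compound exposure; potency is the fitted concentration of half-maximal effect; % is set by controls: 0 for no effect and ±100 for the full control effect; nearly all actives have a fitted effect of over 65% in size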
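Cells, 2000/well, grown 16–24 h in DMEM 10% FBS with 0.5 mg/ml G418, then compounds plus […] (300 uM addition stock), 30 min at 37C. cAMP read by HTRF (cAMP-d2 and anti-cAMP antibody-K in lysis buffer) after 30 min RT.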
* marks the source's active call; other numbers are inactive results; [ ] = remark or other dose. The list is not random: actives were taken first. Their share in the collection is about 0.9%.

Screening O=C1C(SCCO)=C(SCCO)C(=O)c2ccccc21 returned RXFP1 agonist -3% and gsp antagonist 35µM*.
`CCC(C(=O)Nc1ccsc1C(=O)OC)c1ccccc1` (stereo unspecified) gave RXFP1 antagonist -63*, gsp agonist 2%[15.4 µM], RXFP1 agonist 0% and gsp antagonist inconclusive.
Cc1[nH]c2ccccc2c1NC(=O)CN1CCN(c2cccc(C(F)(F)F)c2)CC1 was read as RXFP1 antagonist 8, gsp agonist -27%, RXFP1 agonist 0% and gsp antagonist 50µM*.
Cc1oc(-c2ccccc2Cl)nc1CS(=O)(=O)CC(=O)NC(C)CCc1ccccc1 (stereo unspecified) was read as RXFP1 agonist 5%.
`COC(=O)c1ccc2nc(NC(=O)C3CCCCC3)sc2c1` gave RXFP1 antagonist -9, gsp agonist -44%, RXFP1 agonist 6% and gsp antagonist 3%.
O=C/C=C/c1c(-c2ccccc2)cc2oc3ccccc3cc1-2 was read as RXFP1 antagonist -91*, gsp agonist 16%, RXFP1 agonist 2% and gsp antagonist -7%.
For CCOC(=O)N1CCN(C(=O)c2cc3cc(Cl)ccc3[nH]2)CC1 the results were RXFP1 antagonist 0, gsp agonist -17%, RXFP1 agonist 6% and gsp antagonist 50µM*.
Cc1ccc(C(=O)Oc2ccc(C(O)CNC(C)(C)C)cc2OC(=O)c2ccc(C)cc2)cc1 (stereo unspecified) was read as RXFP1 antagonist 18.
For COC(=O)COc1ccc(NS(=O)(=O)c2cccc([N+](=O)[O-])c2)cc1 the results were RXFP1 antagonist -66*, gsp agonist -3%[15.4 µM], RXFP1 agonist 1% and gsp antagonist inconclusive.
O=C(Nc1cc(Cl)cc(Cl)c1)c1ccc(F)c(S(=O)(=O)NC2CCCCC2)c1 was read as RXFP1 antagonist -22 and RXFP1 agonist 1%.
For COc1cc(C2c3c(oc4ccccc4c3=O)C(=O)N2c2nccs2)ccc1O (stereo unspecified) the results were RXFP1 antagonist -105*, gsp agonist -41%[15.4 µM], RXFP1 agonist 0% and gsp antagonist 2%.
OC(COC(c1ccc(F)cc1)c1ccc(F)cc1)CN1CCc2ccccc2C1 (stereo unspecified) was read as RXFP1 antagonist -62*, gsp agonist -56%, RXFP1 agonist -3% and gsp antagonist 4%.
`CCOc1ccc(NC(=O)N(Cc2ccc(CC)cc2)Cc2cn[nH]c2-c2ccc(OC)cc2)cc1` gave RXFP1 antagonist inconclusive and RXFP1 agonist 3%.
`Cn1c(=O)c([N+](=O)[O-])c(NCCCn2ccnc2)c2ccccc21` gave RXFP1 antagonist -2, gsp agonist 8%[15.4 µM], RXFP1 agonist 16% and gsp antagonist 13%.
O=C(c1ccccc1)C(CCC(CN1CCOCC1)C(=O)c1ccccc1)CN1CCOCC1 (stereo unspecified) was read as RXFP1 antagonist -68*, gsp agonist 13%, RXFP1 agonist 1% and gsp antagonist 12%[15.4 µM].
For OC(COC(c1ccccc1)c1ccccc1)CN1CCc2ccccc2C1 (stereo unspecified) the results were RXFP1 antagonist -18, gsp agonist -21%, RXFP1 agonist 0% and gsp antagonist -3%.
`CC1=NN(c2ccccc2)C(=O)/C1=C/c1cccc(C)c1` gave RXFP1 antagonist -28, gsp agonist -6%[15.4 µM], RXFP1 agonist 0% and gsp antagonist -15%.
O=C(Nc1cccc(Cl)c1Cl)c1cc(S(=O)(=O)N2CCC3(CC2)OCCO3)ccc1F was read as RXFP1 antagonist -5 and RXFP1 agonist -3%.
Screening CCCCCCCCC/C(=N\O)c1ccccn1 returned RXFP1 antagonist -69*, gsp agonist 4%[15.4 µM], RXFP1 agonist -1% and gsp antagonist 8%.
Cc1ccccc1S(=O)(=O)Cc1ccc(C(=O)NC2CC2)o1 was read as RXFP1 antagonist 6, gsp agonist -6%, RXFP1 agonist 1% and gsp antagonist 28µM*.
For CCOC(=O)C1CCN(C(=O)c2sc3ncn(CC(=O)N4CCCCC4)c(=O)c3c2C)CC1 the results were RXFP1 antagonist 2 and gsp agonist 16µM*.
`N#C/C(=C\c1ccc(O)c([N+](=O)[O-])c1)c1nc2ccccc2s1` gave RXFP1 antagonist 12, gsp agonist -1%[15.4 µM], RXFP1 agonist 2% and gsp antagonist 35µM*.
O=C(Nc1ccc2c(c1)OCCO2)c1cnc2ccccn2c1=O was read as RXFP1 antagonist 14, gsp agonist 8.9µM* and gsp antagonist -3%.
For O=C(CCC1CCN(Cc2ccccc2)CC1)c1ccc2c(c1)NCCCC2 the results were RXFP1 antagonist -35.
Screening Cn1c2ccccc2c2cc(/C=N/NC(=O)c3ccc(O)cc3O)ccc21 returned RXFP1 antagonist -3, gsp agonist 20%, RXFP1 agonist 3% and gsp antagonist inconclusive.
`CSc1cc(-c2ccc(Cl)cc2)n(Cc2ccccc2)c(=O)c1C#N` gave RXFP1 antagonist 2, gsp agonist -49%, RXFP1 agonist 22µM* and gsp antagonist 3%.
Screening Cc1c(CCNC(=O)c2c(F)cccc2F)sc2nc(-c3ccc(F)cc3)nn12 returned RXFP1 antagonist -10 and RXFP1 agonist 2%.
Screening CN(C)c1ccc(/C=N/n2c(-c3ccccc3Br)n[nH]c2=S)cc1 returned RXFP1 antagonist -94*, gsp agonist 5%, RXFP1 agonist 2% and gsp antagonist inconclusive.
Screening CCn1c(=O)c2c(nc(C=Cc3ccc(OC)c(OC)c3)n2C)n(CC)c1=O returned RXFP1 antagonist -11.
Screening Cc1ccccc1N1CCN(Cc2ccc(Br)o2)CC1 returned RXFP1 antagonist -65*, gsp agonist 10%[15.4 µM], RXFP1 agonist 1% and gsp antagonist 4%.
C[C@H](CO)N1C[C@H](C)[C@@H](CN(C)S(=O)(=O)c2cccc(F)c2)Oc2ncc(Br)cc2C1=O was read as RXFP1 antagonist 8 and gsp agonist 32µM*.
For CCN(C(=O)c1ccc2c(Cl)c3c(nc2c1)CCC3)c1cccc(C)c1 the results were RXFP1 agonist 1%.
Screening COc1cccc(NC(=O)Cn2cc(C(=O)C3CCCCC3)c3ccccc32)c1 returned RXFP1 antagonist -20 and RXFP1 agonist inconclusive.
For CCOc1ccc(C2C=C(c3ccc(C)cc3)Nc3nnnn32)cc1 (stereo unspecified) the results were RXFP1 antagonist 9, gsp agonist 11%, RXFP1 agonist 1% and gsp antagonist 40µM*.
`CCCCN(CCCC)C(C(N)=O)c1ccc(OC)cc1` (stereo unspecified) gave RXFP1 antagonist -13.
Screening COc1cc2c(Nc3ccc(Br)cc3F)ncnc2cc1OCC1CCN(C)CC1 returned RXFP1 antagonist 15.

Assay outcomes (PubChem BioAssay)
